# Results published in ChEMBL document CHEMBL3988442, “University of Dundee, Small-Polar-MMV Screening Library” (2021).
# Target: T1, Aspartate--tRNA(Asp/Asn) ligase (Mycobacterium tuberculosis (strain ATCC 25618 / H37Rv)) (UniProt P9WFW3)
# T1 sequence (whole entry): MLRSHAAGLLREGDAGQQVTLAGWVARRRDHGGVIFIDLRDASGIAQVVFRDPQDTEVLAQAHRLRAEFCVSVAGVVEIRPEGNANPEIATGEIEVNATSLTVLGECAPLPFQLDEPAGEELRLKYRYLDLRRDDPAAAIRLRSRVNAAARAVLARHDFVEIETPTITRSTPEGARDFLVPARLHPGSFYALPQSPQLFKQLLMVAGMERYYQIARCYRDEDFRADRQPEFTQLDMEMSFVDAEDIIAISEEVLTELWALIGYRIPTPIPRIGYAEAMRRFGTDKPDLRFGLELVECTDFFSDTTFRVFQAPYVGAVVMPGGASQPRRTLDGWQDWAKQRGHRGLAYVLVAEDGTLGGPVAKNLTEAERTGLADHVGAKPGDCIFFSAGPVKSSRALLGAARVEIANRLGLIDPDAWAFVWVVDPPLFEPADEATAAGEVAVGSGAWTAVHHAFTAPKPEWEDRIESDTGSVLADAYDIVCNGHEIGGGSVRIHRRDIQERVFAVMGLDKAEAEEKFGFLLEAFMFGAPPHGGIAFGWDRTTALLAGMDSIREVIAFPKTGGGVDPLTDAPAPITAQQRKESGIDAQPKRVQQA
# Experiment: Assay for Asp RNA synthetase-1 from Mycobacterium tuberculosis
# Assay type: functional
# Parameters: scale not given: in the data most compounds retested in dose-response had high values
# Details: 30 µM
row,Compound,Percent Effect [%]
1,CCc1nc(C2CCCN2C(=O)c2ncoc2CC)no1 (centres undefined),-3.37
2,Cc1cnc(N2C[C@H]3C[C@H](C(=O)N(C)C)[C@@H](C2)O3)nc1,2.79
3,Cc1cc(N2CCC(CC(N)=O)CC2)nc(-c2ccncc2)n1,6.11
4,CCc1nnc2n1CCN(C(=O)CN(C)Cc1ccccc1)C2,-3.23
5,Cc1cc(C)c(CNC(=O)N(C)Cc2sccc2C)c(=O)[nH]1,2.05
6,CN1CCCc2cc(NC(=O)N3CCOC(C(N)=O)C3)ccc21 (centres undefined),-0.684
7,CS(=O)(=O)NC[C@]12COC[C@H]1CN(CC1CCCC1)C2,0.107
8,Cc1cnn(CC2CCCCN2CCC(=O)Nc2cc(C)on2)c1 (centres undefined),1.03
9,CC(C)c1nn(C)c(N(C)C)c1CNCc1ccccc1CN(C)C,-0.745
10,CCc1ccc(CNC(=O)N2CCN(Cc3cc(C)no3)CC2)s1,12
11,CC(C)CCC(=O)NC(C)c1nnc2n1CCCCC2 (centres undefined),1.76
12,CC(C)n1[nH]c(=O)c2c1NC(=O)CC2c1cccc(OC(F)F)c1 (centres undefined),0.474
13,CCCS(=O)(=O)N1CCO[C@H]2[C@H](OCc3ccccn3)CC[C@@H]21,3.5
14,C1CC(c2noc(C3CC3)n2)CN(Cc2noc(C3CC3)n2)C1 (centres undefined),-1.05
15,Cc1noc2nc(C3CCN(CC4=CCCOC4)CC3)cc(C(F)F)c12,12.2
16,CC(C)CN1C[C@H]2CCN(Cc3cccnc3)CC[C@H]2S1(=O)=O,-4.32
17,CCN(C)c1ncnc2c1CCN(Cc1csc(C)n1)CC2,-3.19
18,Cc1cc(NC(=O)NCc2ccccc2OC(F)F)n(C)n1,-5.2
19,Cc1nc(CN2CCCCC2Cn2cncn2)nc2ccccc12 (centres undefined),1.73
